Experimental findings from PubChem BioAssay AID493162 (ICCB-Longwood Screening Facility, Harvard Medical School, 2011) are described below.

Among all 46,000 compounds or so, about 430 (0.93%) were called active. Rule as the data show it: active = normalized absorbance mostly below about 85% (no sharp cut-off); inactive = mostly above about 86%. The list comes from a sample in which actives are over-represented; it also holds similar structures and randomly drawn compounds.

This experiment concerns Vaccinia virus DNA polymerase (E9) processive complex. Kind of experiment: vaccinia E9 polymerase processive synthesis inhibitors, primary screen, biochemical, absorbance (AID 493162). As to conditions: in vitro processive DNA synthesis, absorbance read-out; active compounds read low; concentration not given here.
As to `Cc1ccc2nc(Nc3ccccc3)cc(C)c2c1`, the normalized absorbance is 100% (inactive).
In the case of `CNC(=O)Nc1ccc(C(=O)NC)cc1`, the normalized absorbance is 101% (inactive).
Turning to `CCNCC1Cc2ccccc2O1` (configuration not stated), the normalized absorbance is 110% (inactive).
In the case of `COc1cccc2c1C(=O)C1C(O)=C3C(=C(O)C1C2=O)C[C@@](O)(C(=O)CO)C[C@@H]3OC1CC(N)C(O)C(C)O1` (some centres not stated) it was 7.8% (active); in that of `CC(C)N(C(=O)CSc1ncn[nH]1)c1ccccc1`, 95.7% (inactive); in that of `Cc1ccc(NCC(O)c2ccc(Cl)cc2)cc1` (configuration not stated), 102% (inactive).
Regarding `Cc1ccc(-c2cn3nc(N4CCC(C(=O)NCCCN5CCCCC5)CC4)sc3n2)cc1`, the normalized absorbance was 104% (inactive).
In the case of `C=CCSc1nc2ccccc2[nH]1`, the normalized absorbance was 89.7% (active).
As to `CCc1ccccc1N1CC(c2nc3ccccc3[nH]2)CC1=O` (configuration not stated), the normalized absorbance is 90.4% (inactive).
Regarding `Cc1cc(C)c(S(=O)(=O)N2CCOCC2)cc1C`, the normalized absorbance is 105% (inactive).
Consider `CC(=O)N1CCc2c(sc(NC(=O)C(C)C)c2C(N)=O)C1`, for which the normalized absorbance is 119% (inactive).
Take `CCOC(=O)c1c(NC(=O)C(C)Sc2ncccn2)sc2c1CCC2` (configuration not stated): the normalized absorbance is 91.9% (inactive).
With `CC(=O)Nc1sc(C)nc1-c1ccccc1`, the normalized absorbance was 99.1% (inactive).
`Cc1ccc(C)n1-c1nn(S(C)(=O)=O)c2cccc(F)c12`: the normalized absorbance was 92.7% (inactive).
In the case of `Cc1cc(S(=O)(=O)N2CCN(Cc3ccccc3)CC2)c(C)cc1Cl`, the normalized absorbance is 71.9% (inactive).
In the case of `Clc1ccc2oc(-c3ccccc3)c/c(=N\c3nccs3)c2c1`, the normalized absorbance was 99.8% (inactive).
In the case of `O=C(NCc1ccccc1Cl)C1(c2ccccc2)CCCC1` it was 97.8% (inactive); in that of `O=C(NCCN1CCCc2ccccc21)c1cc(-c2cccs2)nc2ccccc12`, 96.3% (inactive).
Consider `O=C(N=C1SC2CS(=O)(=O)CC2N1c1ccccc1)c1ccccc1` (configuration not stated), for which the normalized absorbance was 112% (inactive).
`Nc1ncnc2c1ncn2CCNCc1ccccc1`: the normalized absorbance was 103% (inactive).
The value for `CC(C)(C)c1cc(C(F)(F)F)n2ncnc2n1` was 99.9% (inactive); that for `CCn1c(CNC(C)=O)nc2ccccc21` was 101% (inactive); that for `Cc1ccc(-c2nc(C)sc2CC(=O)O)cc1` was 98.3% (inactive).
With `CC(=O)n1c(C=Nc2ccccc2)c(O)c2ccccc21`, the normalized absorbance was 99.4% (inactive).
The value for `Cc1ccc(/C=C/C(=O)NCC2CCCO2)o1` (configuration not stated) was 89.2% (inactive); that for `COc1ccc(C(=O)CSC2=C(C#N)C(c3cccs3)CC(=O)N2)cc1` (configuration not stated) was 101% (inactive); that for `C/C(C#N)=C(/N)c1ccccc1` was 104% (inactive).
In the case of `Cc1cc(C)n(-c2nc(-c3cccnc3)nc3ccccc23)n1` it was 85.7% (inactive); in that of `Nc1[nH]c(=S)sc1C(=O)Nc1nccs1`, 58.3% (active).
The value for `O=C(O)c1ccccc1-c1ccccc1C(=O)Nc1nccs1` was 70.1% (inactive); that for `CC1CCc2sc(NC(=O)Cc3ccccc3)c(C(N)=O)c2C1` (configuration not stated) was 89.9% (inactive).
With `CC(c1ccco1)N(C(=O)c1cccnc1Cl)c1ccccn1` (configuration not stated), the normalized absorbance is 97.4% (inactive).
With `COc1ccc(/C=N/n2c(C)cc(C)cc2=O)cc1`, the normalized absorbance was 100% (inactive).
Turning to `COC(CN(C)C(=O)c1cc2c(Cl)nc3ccc(C)cc3c2s1)OC`, the normalized absorbance was 80.2% (inactive).
Regarding `CCCNS(=O)(=O)c1ccc2c(c1)oc(=O)n2CC(=O)OCC`, the normalized absorbance was 99.1% (inactive).
For the molecule `Cn1nnnc1SCC(=O)Nc1nccs1`, the normalized absorbance is 104% (inactive).
For `Cc1ccc2c(Cl)c(C(=O)N(Cc3cccs3)C3CCS(=O)(=O)C3)sc2c1` (configuration not stated), the normalized absorbance was 100% (inactive).
The value for `O=C(NCCCN1CCOCC1)c1cc2c(s1)CCC2` was 82.2% (inactive); that for `c1csc(Nc2nc3cc4c(cc3s2)OCO4)n1` was 96.8% (inactive).
As to `CCN1CCCC1CNC(=O)c1cc2c(=O)n(C)c3ccccc3c2n1C` (configuration not stated), the normalized absorbance is 51.4% (active).
For the molecule `C=CCN(C(=O)c1cccc2c1SCCC2=O)c1ccccc1`, the normalized absorbance is 113% (inactive).
Consider `O=C(OCC(=O)N1CCCC1)c1ccc(Oc2ccccc2)cc1`, for which the normalized absorbance was 94.5% (inactive).
As for `CC(O)CNC(=O)c1sc2ccccc2c1Cl` (configuration not stated), the normalized absorbance is 95.9% (inactive).
Take `COc1ccc(Cl)cc1-n1c(SCc2cccc(Cl)c2)nnc1-c1cc2occc2n1C`: the normalized absorbance is 108% (inactive).
On to `CCOC(=O)Cc1nc(N)ncc1C(=O)OCC`, for which the normalized absorbance is 101% (inactive).
Consider `COc1ccc(NC(=O)C(C)n2cccc2)cc1` (configuration not stated), for which the normalized absorbance is 102% (inactive).
The value for `Cc1ccc2cccc(SCc3ccc(Br)cc3)c2n1` was 99.8% (inactive).
Consider `O=C(COC(=O)c1ccc2ccccc2n1)Nc1ccc(Cl)c(C(F)(F)F)c1`, for which the normalized absorbance was 100% (inactive).
In the case of `CC(C)CNS(=O)(=O)C1CCS(=O)(=O)C1` (configuration not stated) it was 102% (inactive).
The value for `CCN(CC)c1ccc(N=C2C(=C(C#N)C#N)c3ccccc3C2=C(C#N)C#N)cc1` was 99.9% (inactive); that for `CN1CCc2ccccc2C1Cc1ccccc1NS(=O)(=O)c1cccc(C(F)(F)F)c1` (configuration not stated) was 97.1% (inactive); that for `CCOC(=O)c1c(C)oc2ccc(OC(=O)c3ccco3)cc12` was 99.5% (inactive).
Consider `Fc1ccc(CNCc2ccccn2)cc1`, for which the normalized absorbance is 105% (inactive).
In the case of `O=C(O)c1ccc(NC(=O)C23CC4CC(CC(C4)C2)C3)cc1` it was 95.6% (inactive); in that of `CCCCN1N=C(C)CC1=O`, 99.9% (inactive); in that of `O=C(CSc1nc2ccc(N=Cc3cc(Br)ccc3O)cc2s1)Nc1ccccc1`, 100% (inactive).
In the case of `CCc1ccccc1Nc1cc(C(=O)NCC2COc3ccccc3O2)c2ccccc2n1` (configuration not stated), the normalized absorbance is 99.1% (inactive).
Regarding `O=C(COC(=O)c1n[nH]c2ccccc12)NC(c1ccccc1)c1ccccc1`, the normalized absorbance is 98.6% (inactive).
For `C=CCn1c(SCC(=O)Nc2nnc(CC)s2)nnc1-c1cccs1`, the normalized absorbance is 99.4% (inactive).
The value for `C=CCn1c(-c2ccccc2)csc1=Nc1ccc(O)cc1` was 100% (inactive).
Turning to `Cc1ccc(S(=O)(=O)NCc2ccc(C(=O)NC3CCC(C)CC3)cc2)cc1` (configuration not stated), the normalized absorbance is 99% (inactive).
Take `Cc1ccc(S(=O)(=O)N2CCCC(C(=O)N(C)c3ccccc3)C2)cc1` (configuration not stated): the normalized absorbance is 101% (inactive).
In the case of `O=S(=O)(c1cccc2cccnc12)N1CCN(c2cccc(Cl)c2)CC1`, the normalized absorbance is 101% (inactive).
The value for `COc1ccc(C2C=C(c3ccccc3)NC(=O)C2C#N)cc1` (configuration not stated) was 94.4% (inactive); that for `CC(C)=CCC(O)C1=CC(=O)c2c(O)ccc(O)c2C1=O` (configuration not stated) was 81.9% (active); that for `COc1ccc(C2CC(=O)n3nc(-c4ccccc4)nc3S2)cc1OC` (configuration not stated) was 100% (inactive).
As to `COC(=O)c1c(NC(NC(C)=O)(C(F)(F)F)C(F)(F)F)sc2c1CCN(C)C2`, the normalized absorbance is 99.8% (inactive).
